Assay results from PubChem BioAssay AID1233 (SRMLSC, 2008).
Entries with a potency or affinity are not part of this list. Active and inactive are the calls of the source.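 Rule for the calls: active = a dose-response curve fit returns a half-maximal inhibitory concentration, extrapolated values included; inactive = the fit returns no such concentration.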

target: HMG-CoA reductase [Enterococcus faecalis] (UniProt Q9FD70); assay: class II HMG-CoA reductase inhibition potency – biochemical, Enterococcus faecalis, confirmation (AID 1233); conditions: purified E. faecalis HMGR, NADPH absorbance 340 nm kinetics; series mostly up to 100 µM

outcome, inactive:
COc1ccc(NC(=O)c2ccc3c(c2)n(C)c(=O)n3C)cc1, Cc1cc(/C=C(\C#N)C(=O)NCc2cccs2)c(C)[nH]1, COc1ccc2c(C)cc(=S)[nH]c2c1, CN(C=O)CP(=O)(O)CN1CCCCC1, CC(C)(C)Cc1nnc(NS(=O)(=O)c2ccccc2)s1, CC1CCCN(C(=O)C2CCN(CC(C)c3ccccc3)CC2)C1 (configuration not stated), CC(=O)Oc1ccccc1-c1nc(C)nc(N(C)C(C)=O)n1, COc1ccc(C(=O)NC2CCN(C(=S)NCCc3ccccc3)CC2)cc1, CN(C)S(=O)(=O)N1CCN(S(=O)(=O)N2CCOCC2)CC1, Cc1ccsc1C=C1C(=O)c2ccccc2C1=O, O=C(O)CCC(=O)NNC(=O)c1ccc(Br)cc1, O=C(COc1cccc(NC(=O)c2ccco2)c1)c1ccc(F)cc1, O=C(Nc1ccc2c(c1)OCO2)c1ccc(COc2ccc3c(c2)CCC3)o1, CCOC(=O)/C(C#N)=C1/C(=O)N(Cc2ccccc2)c2ccccc21, Cc1cccc(-n2nc(C)cc2N)c1, CN(C1CCCC1)C1CCN(C(=O)CNC(=O)/C=C/c2ccccc2)CC1, O=C(COC(=O)CCS(=O)(=O)c1ccc(Cl)cc1)NCCc1ccccc1, CCCCCCCCNC(=S)NCCN1CCCCC1, NNc1nc2c(Cl)ccc(Cl)c2s1, CCN(C(=O)CCc1nc(-c2ccccc2F)no1)c1cc(OC)ccc1OC, NS(=O)(=O)c1ccc(N2C(=O)C3C4CC(C(Br)C4Br)C3C2=O)cc1 (configuration not stated), CCOC(=O)c1nnn(-c2ccc(OC)cc2)c1N, Cc1ccc(C(C(=O)NC(C)(C)C)N(Cc2ccc3c(c2)OCO3)C(=O)c2ccc(CN3CCOCC3)o2)o1 (configuration not stated), CN(C)S(=O)(=O)c1cccc(C(=O)Nc2ccc(S(=O)(=O)N3CCCC3)cc2)c1, CC1CCN(c2cc(N)c(Cl)cc2[N+](=O)[O-])CC1, CC(C)OC(=O)CC(NC(=O)OC(C)(C)C)c1ccccc1 (configuration not stated), CC(C(=O)NC1CCCc2ccccc21)N1CCN(c2ccc(F)cc2)CC1 (configuration not stated), Cc1nn(CCC(=O)NNC(=S)Nc2ccc([N+](=O)[O-])cc2)c(C)c1[N+](=O)[O-], COc1ccc(/C=N/NC(=O)C(C)Sc2ccccn2)cc1[N+](=O)[O-] (configuration not stated), COc1ccc(C(=O)C(C)OC(=O)c2cccc(S(=O)(=O)Nc3cc(Cl)c(OC)cc3OC)c2)cc1 (configuration not stated), COCCn1c(=N)c(C(=O)NCc2ccco2)cc2c(=O)n3cc(C)ccc3nc21, Brc1ccc(CSc2nnc3ccccn23)cc1, N#CC(C#N)=Cc1cc2ccccc2nc1N1CCOCC1, CC(C)OCCCNC(=O)Nc1cccc2ccccc12, [O-]C1=N/[N+](=C/c2ccc(Cl)c(Cl)c2)CC1, Cc1ccc(C)c(N=Cc2ccc(-c3ccc([N+](=O)[O-])cc3)o2)c1, COc1ccccc1N1CCN(CC(=O)c2c(N)n(C)c(=O)n(C)c2=O)CC1
